Here are results for 33 compounds from PubChem BioAssay (EPA / NIEHS).

Structures are written as SMILES. Where “and” joins values, the source holds several entries; their conditions need not be identical. Identical values can stand only once. Calls of active or inactive are those of the source. The calls were made as follows: active = hit-call score of the fitted dose curve at least 0.9, where 1 is the maximum; inactive = score below 0.9.

Read-out in one test: urokinase plasminogen activator (uPA), PLAU (gene 5328)
Briefly: BSK_BE3C_uPA: BioMAP Diversity Plus: BE3C Assay for urokinase plasminogen activator (uPA) Biomarker Activity (AID 2283038).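 As to outcome: uPA protein level quantified by ELISA in cell cultures; uPA read one day after compound addition.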 The conditions noted are these: primary human bronchial epithelial cells; actives raise or lower the signal. An outline of the steps: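 Primary human bronchial epithelial cells, uPA measured by ELISA 24 h after dosing. Bidirectional change relative to DMSO; cytotoxicity checked in parallel cultures by sulforhodamine B total-protein staining.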
As for `ClCC(Cl)CCl`, the outcome was inactive.

Regarding `CCOP(=S)(OCC)SCSP(=S)(OCC)OCC`, the result was inactive.

For the compound `CC(=O)C(Cl)C(=O)N(C)C` (stereo not drawn), the outcome was inactive.

As for `COc1cc(-c2ccc(N)c(OC)c2)ccc1N`, the result was inactive.

One may read the AC50 as the concentration at which the activity in the assay is half-maximal. Take `O=C1C2(Cl)C3(Cl)C4(Cl)C(Cl)(Cl)C5(Cl)C3(Cl)C1(Cl)C5(Cl)C24Cl` (stereo not drawn): the AC50 was 5.32 µM (active).

As for `CCOC(=O)/C=C(C)/C=C/C[C@@H](C)CCCC(C)C`, the AC50 was 20 µM (active).

For `CCOP(=S)(OCC)Oc1ccc(S(C)=O)cc1` (stereo not drawn), the outcome was inactive.

Take `ClC1(Cl)C2(Cl)C3(Cl)C4(Cl)C(Cl)(Cl)C5(Cl)C3(Cl)C1(Cl)C5(Cl)C24Cl` (stereo not drawn): the outcome was inactive.

As for `CCC(=O)C(CC(C)N(C)C)(c1ccccc1)c1ccccc1` (stereo not drawn), the result was inactive.

`Cn1sc(Cl)cc1=O`: the result was inactive.

For `Oc1cccc2cccnc12`, the AC50 was 3.44 µM (active).

Consider `CC(C)(C)c1cc(O)ccc1O`, for which the result was inactive.

Take `CCNc1nc(NC(C)(C)C)nc(SC)n1`: the outcome was inactive.

Take `CC(C)c1ccc(CO)cc1`: the result was inactive.

Turning to `CC(C)(C)CC(C)(C)c1ccc(O)cc1`, the AC50 is 26.6 µM (active).

Consider `CCN1CCC2(CC1)COc1cc3c(cc12)N(C(=O)c1ccc(-c2ccc(-c4nnc(C)o4)cc2C)cc1)CC3`, for which the AC50 is 18.7 µM (active).

Take `O=Cc1cccc(Oc2ccccc2)c1`: the outcome was inactive.

For `O=C(O)C(Cl)(Cl)Cl`, the result was inactive.

Turning to `O=c1[nH]c(=O)[nH]c(=O)[nH]1`, the outcome was inactive.

As to `O=[N+]([O-])c1ccc2c3c(cccc13)CC2`, the result was inactive.

For the compound `C=CC(=O)OCCCCCC(C)C`, the result was inactive.

In the case of `CCC(C)(C)c1ccc(O)c(C(C)(C)CC)c1`, the AC50 was 32.4 µM (active).

For `CCOP(=S)(OCC)SCCS(=O)(=O)CC`, the result was inactive.

Take `Nc1ncc([N+](=O)[O-])s1`: the result was inactive.

For the compound `O=C(O)C(F)(F)C(F)(F)C(F)(F)C(F)(F)C(F)(F)C(F)(F)C(F)(F)C(F)(F)C(F)(F)C(F)(F)F`, the AC50 was 11.6 µM (active) and 6.21 µM (active) and 5.27 µM (active).

Take `O=C(O)C(F)(F)C(F)(F)C(F)(F)C(F)(F)C(F)(F)C(F)(F)F`: the result was inactive.

For the compound `NC(=O)O`, the result was inactive.

Consider `Oc1c(I)cc(I)cc1I`, for which the outcome was inactive.

As for `NC(=S)Nc1ccccc1`, the result was inactive.

Consider `COP(=S)(OC)Oc1ccc(S(=O)(=O)N(C)C)cc1`, for which the result was inactive.

For `COC[C@H](C)N(C(=O)CCl)c1c(C)csc1C`, the result was inactive.

As for `Nc1ccc(-c2ccc(N)c(Cl)c2)cc1Cl`, the result was inactive.

Read-out in a further test: Urokinase-type plasminogen activator receptor (uPAR), PLAUR (gene 5329)
The test can be described thus: BSK_BE3C_uPAR: BioMAP Diversity Plus: BE3C Assay for Urokinase-type plasminogen activator receptor (uPAR) Biomarker Activity (AID 2283039).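 As to outcome: uPAR protein level measured by ELISA on the cells; cells exposed to compound for one day before measurement.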 The conditions noted are these: primary human bronchial epithelial cells; actives raise or lower the signal. The method in brief:
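Primary human bronchial epithelial cells dosed for 24 h; uPAR quantified by ELISA with bidirectional fitting against DMSO. Overt cytotoxicity assessed in parallel cultures by SRB total-protein staining (0.1% SRB, 560 nm).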
In the case of `ClCC(Cl)CCl`, the outcome was inactive.

On to `CCOP(=S)(OCC)SCSP(=S)(OCC)OCC`, for which the outcome was inactive.

For `CC(=O)C(Cl)C(=O)N(C)C` (stereo not drawn), the result was inactive.

In the case of `COc1cc(-c2ccc(N)c(OC)c2)ccc1N`, the result was inactive.

Consider `O=C1C2(Cl)C3(Cl)C4(Cl)C(Cl)(Cl)C5(Cl)C3(Cl)C1(Cl)C5(Cl)C24Cl` (stereo not drawn), for which the AC50 was 6.12 µM (active).

For the compound `CCOC(=O)/C=C(C)/C=C/C[C@@H](C)CCCC(C)C`, the AC50 is 20 µM (active).

As to `CCOP(=S)(OCC)Oc1ccc(S(C)=O)cc1` (stereo not drawn), the outcome was inactive.

Regarding `ClC1(Cl)C2(Cl)C3(Cl)C4(Cl)C(Cl)(Cl)C5(Cl)C3(Cl)C1(Cl)C5(Cl)C24Cl` (stereo not drawn), the result was inactive.

For the compound `CCC(=O)C(CC(C)N(C)C)(c1ccccc1)c1ccccc1` (stereo not drawn), the outcome was inactive.

Take `Cn1sc(Cl)cc1=O`: the outcome was inactive.

Take `Oc1cccc2cccnc12`: the AC50 was 4.95 µM (active).

`CC(C)(C)c1cc(O)ccc1O`: the result was inactive.

Turning to `CCNc1nc(NC(C)(C)C)nc(SC)n1`, the result was inactive.

For `CC(C)c1ccc(CO)cc1`, the outcome was inactive.

Turning to `CC(C)(C)CC(C)(C)c1ccc(O)cc1`, the AC50 is 30 µM (active).

As to `CCN1CCC2(CC1)COc1cc3c(cc12)N(C(=O)c1ccc(-c2ccc(-c4nnc(C)o4)cc2C)cc1)CC3`, the AC50 is 18.7 µM (active).

`O=Cc1cccc(Oc2ccccc2)c1`: the result was inactive.

As to `Cc1ccccc1N`, the outcome was inactive.

As for `O=C(O)C(Cl)(Cl)Cl`, the result was inactive.

Regarding `O=c1[nH]c(=O)[nH]c(=O)[nH]1`, the result was inactive.

For the compound `O=[N+]([O-])c1ccc2c3c(cccc13)CC2`, the concentration at half-maximal activity (AC50) was 1.19 µM (active).

As for `C=CC(=O)OCCCCCC(C)C`, the result was inactive.

For `CCC(C)(C)c1ccc(O)c(C(C)(C)CC)c1`, the AC50 is 36.6 µM (active).

As for `CCOP(=S)(OCC)SCCS(=O)(=O)CC`, the outcome was inactive.

For the compound `Nc1ncc([N+](=O)[O-])s1`, the outcome was inactive.

Regarding `O=C(O)C(F)(F)C(F)(F)C(F)(F)C(F)(F)C(F)(F)C(F)(F)C(F)(F)C(F)(F)C(F)(F)C(F)(F)F`, the AC50 was 26 µM (active) and 5.6 µM (active) and 5.59 µM (active).

`O=C(O)C(F)(F)C(F)(F)C(F)(F)C(F)(F)C(F)(F)C(F)(F)F`: the result was inactive.

Regarding `NC(=O)O`, the result was inactive.

`Oc1c(I)cc(I)cc1I`: the AC50 was 2.31 µM (active).

In the case of `NC(=S)Nc1ccccc1`, the outcome was inactive.

On to `COP(=S)(OC)Oc1ccc(S(=O)(=O)N(C)C)cc1`, for which the result was inactive.

Turning to `COC[C@H](C)N(C(=O)CCl)c1c(C)csc1C`, the outcome was inactive.

For the compound `Nc1ccc(-c2ccc(N)c(Cl)c2)cc1Cl`, the result was inactive.

Read-out in the next test: Interleukin-6 (IL6), IL6 (gene 3569)
Briefly: BSK_CASM3C_IL6: BioMAP Diversity Plus: CASM3C Assay for Interleukin-6 (IL6) Biomarker Activity for (AID 2283040). The settings on record: primary human coronary artery smooth muscle cells; actives raise or lower the signal.
Turning to `ClCC(Cl)CCl`, the result was inactive.

Turning to `CCOP(=S)(OCC)SCSP(=S)(OCC)OCC`, the result was inactive.

On to `CC(=O)C(Cl)C(=O)N(C)C` (stereo not drawn), for which the outcome was inactive.

Regarding `COc1cc(-c2ccc(N)c(OC)c2)ccc1N`, the outcome was inactive.

As to `O=C1C2(Cl)C3(Cl)C4(Cl)C(Cl)(Cl)C5(Cl)C3(Cl)C1(Cl)C5(Cl)C24Cl` (stereo not drawn), the AC50 was 33.5 µM (active).

For `CCOC(=O)/C=C(C)/C=C/C[C@@H](C)CCCC(C)C`, the concentration at half-maximal activity (AC50) was 30.7 µM (active).

With `CCOP(=S)(OCC)Oc1ccc(S(C)=O)cc1` (stereo not drawn), the result was inactive.

In the case of `ClC1(Cl)C2(Cl)C3(Cl)C4(Cl)C(Cl)(Cl)C5(Cl)C3(Cl)C1(Cl)C5(Cl)C24Cl` (stereo not drawn), the result was inactive.

With `CCC(=O)C(CC(C)N(C)C)(c1ccccc1)c1ccccc1` (stereo not drawn), the result was inactive.

Regarding `Cn1sc(Cl)cc1=O`, the AC50 is 20 µM (active).

Take `Oc1cccc2cccnc12`: the result was inactive.

Take `CC(C)(C)c1cc(O)ccc1O`: the outcome was inactive.

For the compound `CCNc1nc(NC(C)(C)C)nc(SC)n1`, the outcome was inactive.

`CC(C)c1ccc(CO)cc1`: the result was inactive.

In the case of `CC(C)(C)CC(C)(C)c1ccc(O)cc1`, the concentration at half-maximal activity (AC50) is 12 µM (active).

As for `CCN1CCC2(CC1)COc1cc3c(cc12)N(C(=O)c1ccc(-c2ccc(-c4nnc(C)o4)cc2C)cc1)CC3`, the AC50 is 31.7 µM (active).

On to `O=Cc1cccc(Oc2ccccc2)c1`, for which the outcome was inactive.

As to `Cc1ccccc1N`, the outcome was inactive.

As for `O=C(O)C(Cl)(Cl)Cl`, the result was inactive.

For the compound `O=c1[nH]c(=O)[nH]c(=O)[nH]1`, the result was inactive.

`O=[N+]([O-])c1ccc2c3c(cccc13)CC2`: the outcome was inactive.

Consider `C=CC(=O)OCCCCCC(C)C`, for which the outcome was inactive.

As to `CCC(C)(C)c1ccc(O)c(C(C)(C)CC)c1`, the AC50 is 29.4 µM (active).

Consider `CCOP(=S)(OCC)SCCS(=O)(=O)CC`, for which the outcome was inactive.

On to `Nc1ncc([N+](=O)[O-])s1`, for which the result was inactive.

In the case of `O=C(O)C(F)(F)C(F)(F)C(F)(F)C(F)(F)C(F)(F)C(F)(F)C(F)(F)C(F)(F)C(F)(F)C(F)(F)F`, the outcome was inactive.

Take `O=C(O)C(F)(F)C(F)(F)C(F)(F)C(F)(F)C(F)(F)C(F)(F)F`: the outcome was inactive.

With `NC(=O)O`, the result was inactive.

Turning to `Oc1c(I)cc(I)cc1I`, the outcome was inactive.

Regarding `NC(=S)Nc1ccccc1`, the outcome was inactive.

For the compound `COP(=S)(OC)Oc1ccc(S(=O)(=O)N(C)C)cc1`, the outcome was inactive.

As to `COC[C@H](C)N(C(=O)CCl)c1c(C)csc1C`, the result was inactive.

As to `Nc1ccc(-c2ccc(N)c(Cl)c2)cc1Cl`, the outcome was inactive.
